High-throughput results deposited in PubChem by National Center for Advancing Translational Sciences (NCATS).
FLuc inh – blocks purified firefly luciferase enzyme activity. purified P. pyralis luciferase, luminescence, biochemical. P08659. 76,000 compounds, 2.5% hits. AID 1347043. Potency, µM (titrated, usually from 115 µM), hits mostly inhibitors; further: nearly all actives have a fitted effect of over 65% in size
Target sequence (P08659 whole entry, looked up): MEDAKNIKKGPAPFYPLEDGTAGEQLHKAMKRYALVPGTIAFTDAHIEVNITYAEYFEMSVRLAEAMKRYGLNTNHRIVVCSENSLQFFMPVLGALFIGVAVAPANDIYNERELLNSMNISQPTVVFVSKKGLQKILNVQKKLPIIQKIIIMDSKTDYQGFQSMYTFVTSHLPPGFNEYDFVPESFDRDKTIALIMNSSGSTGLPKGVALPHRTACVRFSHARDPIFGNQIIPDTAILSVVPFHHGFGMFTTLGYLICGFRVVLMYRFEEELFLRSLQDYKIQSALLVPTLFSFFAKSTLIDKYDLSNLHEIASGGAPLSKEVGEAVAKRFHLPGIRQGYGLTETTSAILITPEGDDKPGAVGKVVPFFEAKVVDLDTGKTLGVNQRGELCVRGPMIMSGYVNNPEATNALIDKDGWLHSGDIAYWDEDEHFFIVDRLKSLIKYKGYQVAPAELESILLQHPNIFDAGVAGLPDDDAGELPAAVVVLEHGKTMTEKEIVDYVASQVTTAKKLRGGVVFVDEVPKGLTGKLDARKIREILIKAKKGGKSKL
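Inhibitors were tested against purified firefly luciferase in a biochemical, low-substrate format (both substrates at 10uM) and luminescence measured with a CCD imager.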
HEK293 tox – cytotoxic compounds in HEK 293 cells; 94,000 compounds, 6.6% hits; HEK 293 viability, ATP luminescence (CellTiter-Glo), 48-72 h; Potency, µM (top dose mostly 115 µM), usual class: inhibitors; AID 1345083; further: nearly all actives have a fitted effect of over 60% in size
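Viability of HEK 293 cells, plated at 250 cells/well, was judged by cellular ATP after compound treatment for 48 or 72 hr. Luminescence was imaged 10 min after CellTiter-Glo addition at room temperature.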
HEK293 viab – reduces viability of HEK-293 SNCA reporter cells; HEK-293-SNCA-luc viability, GF-AFC fluorescence, 24 h; Potency, µM (series often up to 57.1 µM), most hits filed as cytotoxic; 150,000 compounds, 0.12% hits; further: nearly all actives have a fitted effect of over 30% in size
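HEK-293-SNCA-luc cells (1500/well) plated 24 h, then exposed 24 h to a dilution series; GF-AFC added 30 min at 37C, fluorescence 405/540 nm; normalised to medium-only and DMSO wells, Hill fit.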
IP6K1 inhibitor – blocks human inositol hexakisphosphate kinase 1 | IP6K1 kinase, ADP-Glo luminescence, 2 h; stronger effect = lower value | activity change, % (series mostly up to about 58 µM) | 140,000 compounds, 0.81% hits | AID 1645851; in the data active means activity change below about -25%
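ADP-Glo luminescence measures ADP made by human IP6K1 during a 2 h RT reaction with ATP/IP6 (mix at 1.3 mM/130 uM); top library doses 57.5 and 19.1 uM final.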
NIH3T3 tox – cytotoxic compounds in NIH 3T3 cells. 94,000 compounds, 4.3% hits. AID 1345082. Potency, µM (series often up to 96.7 µM), actives largely listed as inhibitors. NIH 3T3 viability, CellTiter-Glo ATP luminescence, 48-72 h; further: nearly all actives have a fitted effect of over 55% in size
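Mouse fibroblast NIH 3T3 cells, 400 per well, received compound via pintool and were incubated for 48 or 72 hr prior to CellTiter-Glo ATP luminescence measurement.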
SNCA expr inhib – inhibitors of alpha-synuclein (SNCA) gene expression; 140,000 compounds, 0.17% hits; AID 1671194; Potency, µM (top dose mostly 57.2 µM), actives largely listed as inhibitors; HEK-293 SNCA-luciferase knock-in, luminescence, 24 h; further: nearly all actives have a fitted effect of over 45% in size
Hits are given with their value; [ ] = another dose, or the depositor's remark. In the library only some 7.3% were active in any assay of this set; here they are far more common. Unless noted, the call rests on the fitted dose curve; in most records, active means well fitted curve in the direction sought with a large enough effect; inconclusive means small, poorly fitted or top-dose-only effect, or another doubt; inactive means no such curve, though single readings can be large; an effect the other way counts as inactive or inconclusive.

What do the screens show for `CN(C)Cc1ccc(-c2cc3c(ccn3C)c(C(=O)NCc3cccnc3)n2)cc1`?
FLuc inh: inactive; HEK293 tox: inconclusive; HEK293 viab: inactive; IP6K1 inhibitor: inactive; NIH3T3 tox: inconclusive; SNCA expr inhib: inactive

What do the screens show for `CCOc1cc(=O)n2c(c1C(=O)Nc1cccc(SC)c1)CCCC2`?
FLuc inh: inactive; HEK293 tox: inactive; HEK293 viab: inactive; IP6K1 inhibitor: inactive; NIH3T3 tox: inactive; SNCA expr inhib: inactive

Results for COc1ccc(-c2[nH]nc3ncc(-c4ccc([S+](C)(=O)[O-])cc4)nc23)c(C)c1 ?
FLuc inh: inactive; HEK293 tox: 56.2µM; HEK293 viab: inactive; IP6K1 inhibitor: inactive; NIH3T3 tox: inconclusive; SNCA expr inhib: inactive

Results for Cn1cc(CN2C[C@@H]3C[C@H]2C(=O)N(CC2CC2)c2ccccc2O3)c2ccccc21 ?
FLuc inh: inactive; HEK293 tox: inconclusive; HEK293 viab: inactive; IP6K1 inhibitor: inactive; NIH3T3 tox: 100µM; SNCA expr inhib: inactive

How did Cc1oc(C(O)c2ccccc2F)nc1C(=O)Nc1ccccc1 (centres undefined) do in these assays?
FLuc inh: inconclusive; HEK293 tox: inconclusive; HEK293 viab: inactive; IP6K1 inhibitor: inactive; NIH3T3 tox: inconclusive; SNCA expr inhib: inactive

How did Cc1nc2ccccc2n1Cc1cc(C(=O)N2CCCC2)no1 do in these assays?
FLuc inh: inactive; HEK293 tox: 39.8µM; HEK293 viab: inactive; IP6K1 inhibitor: inactive; NIH3T3 tox: inconclusive; SNCA expr inhib: inactive

What do the screens show for `c1ccc(-c2noc(-c3ccn4c(CN5CCN(c6ccccc6)CC5)nnc4c3)n2)cc1`?
FLuc inh: inactive; HEK293 tox: inactive; HEK293 viab: inactive; IP6K1 inhibitor: inactive; NIH3T3 tox: inactive; SNCA expr inhib: inactive

Results for COc1ccc(NC(=O)Cn2c(-c3cccc(Cl)c3)nc(C)c(CCO)c2=O)cc1OC ?
FLuc inh: inactive; HEK293 tox: inconclusive; HEK293 viab: inconclusive; IP6K1 inhibitor: inactive; NIH3T3 tox: inactive; SNCA expr inhib: inactive

What do the screens show for `COc1cccc(CNC(=O)Cn2c(N3CCc4ccccc4C3)nc(C)cc2=O)c1`?
FLuc inh: inactive; HEK293 tox: 45µM; HEK293 viab: inactive; IP6K1 inhibitor: inactive; NIH3T3 tox: inactive; SNCA expr inhib: inconclusive

What do the screens show for `CC(C)(C)c1ccc(-c2cc(C[C@H]3CNCC[C@H]3CC(=O)NCc3cccs3)no2)cc1`?
FLuc inh: inactive; HEK293 tox: 18µM; HEK293 viab: inactive; IP6K1 inhibitor: inactive; NIH3T3 tox: inconclusive; SNCA expr inhib: inactive

Results for c1cc(-c2noc([C@@H]3CCCN3Cc3ncc[nH]3)n2)cc(N2CCCC2)n1 ?
FLuc inh: inactive; HEK293 tox: 100µM; HEK293 viab: inactive; IP6K1 inhibitor: inactive; NIH3T3 tox: inconclusive; SNCA expr inhib: inactive

What do the screens show for `CCc1c(C)nc(-c2ccc(F)cc2)n(CC(=O)Nc2ccc(OC)c(OC)c2)c1=O`?
FLuc inh: inactive; HEK293 tox: inactive; HEK293 viab: inactive; IP6K1 inhibitor: inactive; NIH3T3 tox: inactive; SNCA expr inhib: inactive

What do the screens show for `COc1ccccc1CN1Cc2cc(NC(=O)c3ccc([N+](=O)[O-])cc3)ccc2OC(C)C1=O` (centres undefined)?
FLuc inh: inactive; HEK293 tox: inconclusive; HEK293 viab: inactive; IP6K1 inhibitor: inactive; NIH3T3 tox: inconclusive; SNCA expr inhib: inactive

Results for Cc1nn(-c2ccc(F)cc2)c(C)c1[C@@H]1C=C[C@@H](NS(=O)(=O)c2cccs2)C1 ?
FLuc inh: inactive; HEK293 tox: inconclusive; HEK293 viab: inactive; IP6K1 inhibitor: inactive; NIH3T3 tox: inconclusive; SNCA expr inhib: inactive

Results for CC(C)S(=O)(=O)c1oc(-c2ccc(F)cc2)nc1S(=O)(=O)c1ccccc1 ?
HEK293 viab: 2.51µM; IP6K1 inhibitor: inactive; SNCA expr inhib: inconclusive

Results for COc1ccc(NC(=O)CN2C(=O)COc3ccc(C(=O)COc4cccc(F)c4)cc32)cc1 ?
FLuc inh: inactive; HEK293 tox: inactive; HEK293 viab: inconclusive; IP6K1 inhibitor: inactive; NIH3T3 tox: 40µM; SNCA expr inhib: inactive

How did COCCNC(=O)c1coc(COc2ccc3c(c2)C(c2cccc(F)c2)N(C(=O)C(C)C)CC3)n1 (centres undefined) do in these assays?
FLuc inh: inactive; HEK293 tox: inconclusive; HEK293 viab: inactive; IP6K1 inhibitor: inactive; NIH3T3 tox: inconclusive; SNCA expr inhib: inactive
